The supplement of paper PMC10849652
Of roughly 7,900 targets only a part is listed; those with a hit were picked by preference. About 0.6% of all pairs of compound and target were hits.

Compound: C=CC(=O)N1CCC[C@@H](n2nc(-c3ccc(Oc4ccccc4)cc3)c3c(N)ncnc32)C1 [ibrutinib]
Test: log2 fold change, soluble protein after heating vs DMSO (PISA); higher = thermal stabilisation; K562 cells, 10 uM, 30 min; active = over 0.2 and 3.5 SD of the protein, either way, in both replicates (recomputed)
Procedure, shortened: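 Thermal stability values are relative to control samples and come from duplicates. They are expressed as log2 fold changes. For measurement, K562 cells (2×10^6 cells/mL) received 10 μM compound for 30 min, and aliquots were heated for 3 min over 48°C-58°C, pooled, and extracted at 4°C in PBS with 0.5% NP-40. Soluble protein, the supernatant after 21,000xg for 90 min, was quantified by TMTpro 16plex LC-MS/MS with equalised channel sums.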

UniProt Q12974, sequence (Q12974 whole entry, looked up): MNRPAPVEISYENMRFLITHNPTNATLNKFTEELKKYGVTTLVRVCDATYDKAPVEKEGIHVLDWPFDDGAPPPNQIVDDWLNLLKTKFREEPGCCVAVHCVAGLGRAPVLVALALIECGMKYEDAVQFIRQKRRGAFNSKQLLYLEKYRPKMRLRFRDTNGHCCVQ
UniProt P25788, sequence (P25788 whole entry, looked up): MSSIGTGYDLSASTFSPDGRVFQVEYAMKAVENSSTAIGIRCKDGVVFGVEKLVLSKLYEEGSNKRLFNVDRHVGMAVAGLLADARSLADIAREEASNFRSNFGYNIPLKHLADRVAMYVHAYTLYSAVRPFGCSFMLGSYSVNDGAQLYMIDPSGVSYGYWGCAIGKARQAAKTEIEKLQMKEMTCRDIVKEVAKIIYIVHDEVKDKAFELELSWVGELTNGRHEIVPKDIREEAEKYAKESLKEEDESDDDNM
UniProt Q15111, sequence (Q15111 whole entry, looked up): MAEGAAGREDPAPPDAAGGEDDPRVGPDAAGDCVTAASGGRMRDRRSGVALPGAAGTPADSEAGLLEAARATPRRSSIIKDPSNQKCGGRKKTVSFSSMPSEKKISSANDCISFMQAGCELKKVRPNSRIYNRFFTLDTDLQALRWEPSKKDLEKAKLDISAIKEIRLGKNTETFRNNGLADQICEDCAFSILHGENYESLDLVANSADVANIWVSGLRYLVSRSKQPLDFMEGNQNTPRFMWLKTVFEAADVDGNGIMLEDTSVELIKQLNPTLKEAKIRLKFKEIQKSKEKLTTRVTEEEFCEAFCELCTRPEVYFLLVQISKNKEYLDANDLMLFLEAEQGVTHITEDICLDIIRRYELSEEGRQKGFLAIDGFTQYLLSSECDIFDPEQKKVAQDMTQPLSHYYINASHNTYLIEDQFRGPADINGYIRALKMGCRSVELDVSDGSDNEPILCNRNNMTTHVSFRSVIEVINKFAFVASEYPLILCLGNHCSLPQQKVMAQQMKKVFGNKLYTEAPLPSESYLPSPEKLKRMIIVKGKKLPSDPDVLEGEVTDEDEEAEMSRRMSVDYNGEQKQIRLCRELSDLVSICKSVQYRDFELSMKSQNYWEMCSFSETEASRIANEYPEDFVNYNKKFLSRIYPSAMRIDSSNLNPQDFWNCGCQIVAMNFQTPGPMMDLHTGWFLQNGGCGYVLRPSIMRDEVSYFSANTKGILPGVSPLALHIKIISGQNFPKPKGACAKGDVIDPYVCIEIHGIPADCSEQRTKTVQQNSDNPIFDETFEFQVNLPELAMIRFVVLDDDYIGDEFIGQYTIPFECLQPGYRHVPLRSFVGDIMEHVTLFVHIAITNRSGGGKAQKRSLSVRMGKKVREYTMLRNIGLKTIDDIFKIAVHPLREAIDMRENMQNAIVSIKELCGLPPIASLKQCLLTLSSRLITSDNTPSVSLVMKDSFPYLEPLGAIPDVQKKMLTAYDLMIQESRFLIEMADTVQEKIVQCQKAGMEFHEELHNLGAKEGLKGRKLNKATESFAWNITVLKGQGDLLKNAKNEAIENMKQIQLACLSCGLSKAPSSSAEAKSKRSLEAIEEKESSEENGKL
UniProt O43164, sequence (O43164 whole entry, looked up): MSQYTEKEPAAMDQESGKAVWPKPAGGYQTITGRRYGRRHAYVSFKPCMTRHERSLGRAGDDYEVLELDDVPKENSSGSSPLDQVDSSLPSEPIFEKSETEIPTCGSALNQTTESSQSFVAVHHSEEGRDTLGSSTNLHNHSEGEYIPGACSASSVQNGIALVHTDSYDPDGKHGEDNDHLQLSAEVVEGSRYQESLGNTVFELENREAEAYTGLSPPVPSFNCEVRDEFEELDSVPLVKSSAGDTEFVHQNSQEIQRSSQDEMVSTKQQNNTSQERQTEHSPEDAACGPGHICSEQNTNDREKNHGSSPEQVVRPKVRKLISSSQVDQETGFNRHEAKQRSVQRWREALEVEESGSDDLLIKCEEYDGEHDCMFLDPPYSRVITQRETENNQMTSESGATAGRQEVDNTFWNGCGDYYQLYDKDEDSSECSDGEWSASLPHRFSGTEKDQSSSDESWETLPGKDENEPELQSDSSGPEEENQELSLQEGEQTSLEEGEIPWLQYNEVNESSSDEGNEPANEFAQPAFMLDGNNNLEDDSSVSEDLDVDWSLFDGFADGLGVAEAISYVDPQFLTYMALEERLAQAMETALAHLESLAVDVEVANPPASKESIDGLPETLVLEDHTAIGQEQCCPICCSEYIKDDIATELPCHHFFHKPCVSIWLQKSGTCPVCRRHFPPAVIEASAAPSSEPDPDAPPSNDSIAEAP
UniProt P50897, sequence (P50897 whole entry, looked up): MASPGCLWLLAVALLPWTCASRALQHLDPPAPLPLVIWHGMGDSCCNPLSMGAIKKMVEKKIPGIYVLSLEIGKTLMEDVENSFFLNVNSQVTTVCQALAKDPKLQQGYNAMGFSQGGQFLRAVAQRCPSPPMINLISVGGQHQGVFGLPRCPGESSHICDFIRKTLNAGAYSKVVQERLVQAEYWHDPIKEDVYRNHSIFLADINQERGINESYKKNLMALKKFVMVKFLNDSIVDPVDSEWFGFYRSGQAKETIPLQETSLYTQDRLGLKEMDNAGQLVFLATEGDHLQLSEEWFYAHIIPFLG
UniProt P35227, sequence (P35227 whole entry, looked up): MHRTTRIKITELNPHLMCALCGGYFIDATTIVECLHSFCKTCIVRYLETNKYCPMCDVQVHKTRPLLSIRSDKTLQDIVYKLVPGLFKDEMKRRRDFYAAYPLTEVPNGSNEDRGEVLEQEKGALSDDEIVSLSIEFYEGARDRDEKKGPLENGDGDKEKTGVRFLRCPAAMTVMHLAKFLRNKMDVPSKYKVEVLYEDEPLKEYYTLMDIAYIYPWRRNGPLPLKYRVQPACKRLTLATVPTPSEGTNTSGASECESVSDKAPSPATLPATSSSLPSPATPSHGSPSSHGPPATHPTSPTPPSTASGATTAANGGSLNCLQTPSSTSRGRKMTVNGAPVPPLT
UniProt O00231, sequence (O00231 whole entry, looked up): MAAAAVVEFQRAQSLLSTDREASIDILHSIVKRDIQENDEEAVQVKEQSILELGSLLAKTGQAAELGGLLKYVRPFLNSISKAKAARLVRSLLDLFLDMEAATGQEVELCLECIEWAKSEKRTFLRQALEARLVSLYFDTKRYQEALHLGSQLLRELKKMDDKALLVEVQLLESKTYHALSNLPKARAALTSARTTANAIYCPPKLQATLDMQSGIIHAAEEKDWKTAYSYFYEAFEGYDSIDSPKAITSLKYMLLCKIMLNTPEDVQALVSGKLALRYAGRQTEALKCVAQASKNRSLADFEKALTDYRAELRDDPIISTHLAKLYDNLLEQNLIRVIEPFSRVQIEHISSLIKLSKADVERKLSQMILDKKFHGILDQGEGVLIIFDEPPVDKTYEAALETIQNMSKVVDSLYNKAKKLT
UniProt Q8NBL1, sequence (Q8NBL1 whole entry, looked up): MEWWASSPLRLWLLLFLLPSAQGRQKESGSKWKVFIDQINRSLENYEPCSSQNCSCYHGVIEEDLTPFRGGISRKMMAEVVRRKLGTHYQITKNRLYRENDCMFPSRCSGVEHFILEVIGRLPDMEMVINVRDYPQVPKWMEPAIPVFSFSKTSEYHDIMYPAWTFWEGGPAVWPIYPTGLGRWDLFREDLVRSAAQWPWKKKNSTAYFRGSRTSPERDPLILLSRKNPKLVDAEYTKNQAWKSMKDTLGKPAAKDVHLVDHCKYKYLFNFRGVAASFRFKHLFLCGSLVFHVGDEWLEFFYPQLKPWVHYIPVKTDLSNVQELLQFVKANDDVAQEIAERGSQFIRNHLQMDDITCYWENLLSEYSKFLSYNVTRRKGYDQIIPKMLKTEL
UniProt Q8WUK0, sequence (Q8WUK0 whole entry, looked up): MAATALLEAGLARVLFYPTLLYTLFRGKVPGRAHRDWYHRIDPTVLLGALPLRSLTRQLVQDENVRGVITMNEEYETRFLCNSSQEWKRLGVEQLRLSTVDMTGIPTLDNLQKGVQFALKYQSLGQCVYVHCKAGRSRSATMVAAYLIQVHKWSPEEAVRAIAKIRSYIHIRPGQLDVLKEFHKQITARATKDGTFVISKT
UniProt Q5VTL8, sequence (Q5VTL8 whole entry, looked up): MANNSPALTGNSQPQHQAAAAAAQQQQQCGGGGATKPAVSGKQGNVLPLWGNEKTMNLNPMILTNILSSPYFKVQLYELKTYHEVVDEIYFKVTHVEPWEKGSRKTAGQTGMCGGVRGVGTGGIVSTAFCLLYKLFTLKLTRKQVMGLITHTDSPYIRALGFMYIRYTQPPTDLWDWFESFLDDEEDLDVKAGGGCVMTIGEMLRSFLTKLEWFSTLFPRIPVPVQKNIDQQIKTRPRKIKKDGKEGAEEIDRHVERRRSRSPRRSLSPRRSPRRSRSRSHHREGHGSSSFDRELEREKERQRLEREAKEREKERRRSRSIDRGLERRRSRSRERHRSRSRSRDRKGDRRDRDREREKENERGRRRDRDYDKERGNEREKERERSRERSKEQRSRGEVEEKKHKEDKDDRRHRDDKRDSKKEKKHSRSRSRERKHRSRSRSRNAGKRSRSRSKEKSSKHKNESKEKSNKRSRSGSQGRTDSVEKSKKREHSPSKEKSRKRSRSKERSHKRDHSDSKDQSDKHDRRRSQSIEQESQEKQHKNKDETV
UniProt Q9Y5K3, sequence (Q9Y5K3 whole entry, looked up): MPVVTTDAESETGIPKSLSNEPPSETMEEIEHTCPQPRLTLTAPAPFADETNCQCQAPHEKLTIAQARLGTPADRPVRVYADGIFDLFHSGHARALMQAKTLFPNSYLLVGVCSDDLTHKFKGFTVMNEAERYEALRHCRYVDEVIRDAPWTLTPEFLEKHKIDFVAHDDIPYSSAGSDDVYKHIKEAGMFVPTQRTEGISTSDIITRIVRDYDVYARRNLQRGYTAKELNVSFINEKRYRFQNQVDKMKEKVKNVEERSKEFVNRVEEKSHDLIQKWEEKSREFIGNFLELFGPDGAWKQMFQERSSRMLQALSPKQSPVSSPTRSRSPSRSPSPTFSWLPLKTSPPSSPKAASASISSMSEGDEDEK
UniProt P06454, sequence (P06454 whole entry, looked up): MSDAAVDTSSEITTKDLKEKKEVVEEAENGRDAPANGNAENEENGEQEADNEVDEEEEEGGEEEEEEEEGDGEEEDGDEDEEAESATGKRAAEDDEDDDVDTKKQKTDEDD

log2 fold change, inactive:
PLIN2 (UniProt Q99541) 0.055, PCGF2 (UniProt P35227) -0.101, PRKAR1B (UniProt P31321) 0.004, PSMB6 (UniProt P28072) -0.025, PGGHG (UniProt Q32M88) 0.045, PTGFRN (UniProt Q9P2B2) 0.06, PLCL1 (UniProt Q15111) 0.31, PURA (UniProt Q00577) 0.096, PPT1 (UniProt P50897) 0.049, PKN2 (UniProt Q16513) -0.054, PTPMT1 (UniProt Q8WUK0) -0.05, PTMA (UniProt P06454) 0.049, POGLUT1 (UniProt Q8NBL1) -0.03, POLR2C (UniProt P19387) -0.025, PRPF38B (UniProt Q5VTL8) -0.005, PSMA3 (UniProt P25788) -0.013, PJA2 (UniProt O43164) 0.023, PTP4A2 (UniProt Q12974) 0.16, PCYT1B (UniProt Q9Y5K3) -0.029, PPP1R14A (UniProt Q96A00) -0.01, PIK3CB (UniProt P42338) -0.049, POLD3 (UniProt Q15054) -0.01, PSMD11 (UniProt O00231) 0, PMM1 (UniProt Q92871) 0.039
